Screening data (PubChem)
12-LOX inh: blocks human arachidonate 12S-lipoxygenase | 1.1% of 580,000 active | P18054 | purified 12hLO, xylenol orange hydroperoxide absorbance | Potency, µM (highest dose often 108 µM), for inactives: at the highest dose activity change, negative = inhibition, hits mostly inhibitors; also: potency is read from the fitted curve at half-maximal effect; % is scaled to controls: 0 for no effect and ±100 for the full control effect
Target sequence (P18054 whole entry, looked up): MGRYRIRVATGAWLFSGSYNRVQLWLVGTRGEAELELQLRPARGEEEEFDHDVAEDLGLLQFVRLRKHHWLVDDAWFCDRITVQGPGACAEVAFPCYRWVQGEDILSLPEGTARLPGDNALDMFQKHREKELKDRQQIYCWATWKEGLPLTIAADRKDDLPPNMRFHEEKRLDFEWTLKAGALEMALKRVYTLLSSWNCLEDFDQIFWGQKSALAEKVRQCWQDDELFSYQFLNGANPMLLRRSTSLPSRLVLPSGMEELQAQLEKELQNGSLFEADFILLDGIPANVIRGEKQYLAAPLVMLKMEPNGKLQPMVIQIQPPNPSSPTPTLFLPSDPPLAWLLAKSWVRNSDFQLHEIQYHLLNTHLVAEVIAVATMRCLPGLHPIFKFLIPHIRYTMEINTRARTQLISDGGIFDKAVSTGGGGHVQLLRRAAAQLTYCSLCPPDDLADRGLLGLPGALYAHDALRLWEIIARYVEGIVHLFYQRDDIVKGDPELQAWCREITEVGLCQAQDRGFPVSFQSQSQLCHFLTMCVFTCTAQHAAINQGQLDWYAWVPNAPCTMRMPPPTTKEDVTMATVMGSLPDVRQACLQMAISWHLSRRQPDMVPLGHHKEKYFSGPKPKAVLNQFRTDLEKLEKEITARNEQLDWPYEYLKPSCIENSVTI
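Purified human 12hLO (150 nM final) in 25 mM Hepes, 0.01% Triton X-100, pH 7.0 was preincubated 15 min at room temperature with compound. Then 40 uM arachidonic acid was added, 30 min. Hydroperoxide was read by Fe-XO absorbance ratio 573/405 nm.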
CCT modulator: modulators of cytosolic chaperonin (CCT/TRiC) activity. purified chaperonin ATPase assay, HTRF ADP detection, 30 min. activity change, % (test concentration not listed), hits read low. 0.3% of 360,000 active. AID 651819; in the data active = activity change below about -30%; also: % is scaled to controls: 0 for no effect and ±100 for the full control effect
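First, chaperonin was dispensed at 40 nM or 20 nM final depending on batch activity. Next, compounds were pinned at 76 uM and ATP added at 10 uM. After 30 min at 37 °C, ADP detection reagents ran 30 min at ambient temperature.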
PINK1 modulator: changes PINK1 expression. Potency, µM (top dose mostly 76.6 µM), for the others: at the top dose activation (PINK1 increase), usual class: activators. 0.2% of 410,000 active. PINK1 immunofluorescence, high-content cytometry, 24 h; active = well fitted activation curve with a large enough effect; inconclusive = small, poorly fitted or top-dose-only effect; cell line not stated here; also: potency is read from the fitted curve at half-maximal effect; % of control where 0% means no effect; nearly all actives have a fitted effect of over 65% in size
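Stable cell line treated 24 h with compounds at 5 concentrations (CCCP controls), then fixed and immunostained for PINK1 plus nuclear and cell stains; PINK1 immunofluorescence quantified by laser-scanning microplate cytometry.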
p53 reactivator: restores transcriptional activity of mutant p53. AID 504706. H1299 p53-A138V BP100-luciferase reporter, luminescence, 24 h. 0.063% of 320,000 active. Potency, µM (titrated, usually from 92.2 µM), without a hit: at the top dose activity change, positive = activation, hits mostly activators; also: potency is read from the fitted curve at half-maximal effect; % of control where 0% means no effect; nearly all actives have a fitted effect of over 45% in size
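p53-null H1299 cells stably carrying temperature-sensitive p53-A138V and a BP100-luciferase reporter were pinned with compounds (4-point, 1:5 series) and held 24 hrs at 37 deg C. Luminescence was read 10 min after detection reagent.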
MmCpn inh: M. maripaludis TRiC chaperonin inhibition; purified Mm-Cpn ATPase, ADP Transcreener TR-FRET; 0.031% of 330,000 active; Potency, µM (doses to about 76.9 µM), for the others: at the highest dose activity, negative = inhibition, most hits filed as inhibitors; also: potency is read from the fitted curve at half-maximal effect; % is scaled to controls: 0 for no effect and ±100 for the full control effect; nearly all actives have a fitted effect of over 80% in size
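25 nM Mm-CPN + cpd, 10 min 37°C; + 10 uM ATP, 30 min 37°C; buffer 30 mM Tris pH 7.4, 100 mM KCl, 5 mM MgCl2, 1 mM DTT; Transcreener ADP HTRF detection 30 min RT.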
ASM inhibitor: inhibitors of human secretory acid sphingomyelinase; placental ASM, HMU-PC fluorogenic substrate, 60 min; Potency, µM (highest dose often 57.5 µM), without a hit: at the top dose activity change, negative = inhibition, hits mostly inhibitors; 0.006% of 340,000 active; AID 504937; also: potency is read from the fitted curve at half-maximal effect
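Fluorogenic HMU-PC substrate (9 uM final) is turned over by placental ASM in 60 min at 37 C after a 10 min compound preincubation. Reaction ended by alkaline stop (pH 10), with fluorescence read at 386/447 nm.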
Active calls of the source: *; ! = a repeat was not active; [ ] = remark or other dose. Rows were chosen to be rich in hits. Some 1.4% of all compounds tested hit in one or more screens of this group. Unless noted, calls follow the shape of the dose curve; as a rule, active = well fitted curve in the direction sought with a large enough effect; inconclusive = small, poorly fitted or top-dose-only effect, or another doubt; inactive = no such curve, though single readings can be large; an effect the other way counts as inactive or inconclusive.

Results for O=C(CC1(O)C(=O)N(C/C=C/c2ccccc2)c2ccccc21)c1ccc2c(c1)OCO2 (configuration not stated) ?
12-LOX inh: -7.1%

How did COc1cc2nc(-c3cc(F)ccc3O)nc(N[C@@H]3CNC[C@@H]3C(C)(C)O)c2cc1OC do in these assays?
12-LOX inh: 2.43µM*

Results for CN(C)CCCN(C(=O)COc1ccc(Cl)cc1)c1nc2cc3c(cc2s1)OCCO3 ?
12-LOX inh: inconclusive; CCT modulator: -0.3; PINK1 modulator: -1.8%; p53 reactivator: 0.7%; MmCpn inh: -2.8%; ASM inhibitor: -12.8%

How did Cc1ccc(/C=C/C(=O)c2ccccc(=O)c2O)cc1C do in these assays?
12-LOX inh: 44.7µM*; CCT modulator: -1.8; PINK1 modulator: -2.5%; p53 reactivator: 7.9%; MmCpn inh: -6.1%; ASM inhibitor: 1.6%

How did Cc1cccc(OC[C@H]2C[C@@H](NC(=O)c3ccc(C#N)cc3)[C@H](O)[C@@H]2O)n1 do in these assays?
12-LOX inh: 25.1µM*

How did NC(=O)c1c(NC(=O)CCCn2cnc([N+](=O)[O-])n2)sc2c1CCCC2 do in these assays?
12-LOX inh: 39.8µM*; CCT modulator: -0.8; PINK1 modulator: -1.4%; p53 reactivator: -3.0%; MmCpn inh: 0.9%; ASM inhibitor: -2.4%

Results for O=c1oc(-c2ccc(O)c(O)c2)cc2cc(O)cc(O)c12 ?
12-LOX inh: 2.51µM*; CCT modulator: 0.8; PINK1 modulator: -1.1%; p53 reactivator: inconclusive; MmCpn inh: -11.2%; ASM inhibitor: -4.1%

How did CC(NC(=O)CCC1CCCO1)c1cccs1 (configuration not stated) do in these assays?
12-LOX inh: 3.0%

Results for CC(C)CC(NC(=O)COc1ccccc1)C(=O)N(C)C (configuration not stated) ?
12-LOX inh: -12.2%

What do the screens show for `CCc1ccc(/C=C/C(=O)NCc2ccco2)o1`?
12-LOX inh: -15.1%

What do the screens show for `COc1cc(N=c2ssnc2Cl)c(OC)cc1Cl`?
12-LOX inh: 2.51µM*!; CCT modulator: -0.6; PINK1 modulator: 2.3%; p53 reactivator: -31.8%; MmCpn inh: 0.8%; ASM inhibitor: -1.2%

How did COc1ccc2c(c1)C1NC(=S)NC(C)(O2)C1C(=O)Nc1ccc(C)cc1C (configuration not stated) do in these assays?
12-LOX inh: inconclusive; CCT modulator: -3.7; PINK1 modulator: -1.0%; p53 reactivator: 8.0%; MmCpn inh: -24.4%; ASM inhibitor: 1.8%

What do the screens show for `Cc1cc(C)c(NC(=O)C2=Cc3sc4c(c3CS2)CCCC4)c(C)c1`?
12-LOX inh: 28.2µM*

How did COc1ccc(-c2nnc3ccc(SCC(=O)N4CCN(c5ccccc5)CC4)nn23)cc1 do in these assays?
12-LOX inh: 31.6µM*; CCT modulator: -0.9; PINK1 modulator: 4.9%; ASM inhibitor: -0.5%

Results for O=C(COC(=O)c1ccc([N+](=O)[O-])cc1)Nc1ccc(Cl)cn1 ?
12-LOX inh: -0.4%; CCT modulator: -4.9; PINK1 modulator: 3.0%; p53 reactivator: 0.3%; MmCpn inh: 1.0%; ASM inhibitor: -0.4%

Results for Cc1ccc(OCc2nc(-c3ccccc3OCC(=O)N3CCCC(C)C3)no2)cc1 (configuration not stated) ?
12-LOX inh: -44.9%

Results for COc1ccc(-c2cnc3c(NC=O)cc(-c4ccccc4OC)cn23)cc1OC ?
12-LOX inh: 6.31µM*; CCT modulator: 1.3; PINK1 modulator: 0.0%

What do the screens show for `CC1Oc2ccccc2C=C1/C=N/NC(=O)c1ccccc1` (configuration not stated)?
12-LOX inh: 22.8%; CCT modulator: -45.2*; PINK1 modulator: -0.6%; p53 reactivator: inconclusive; MmCpn inh: -1.8%; ASM inhibitor: 295.5%

Results for Cc1ccc(C(=O)N/N=C/C2=Cc3ccccc3OC2C)cc1 (configuration not stated) ?
12-LOX inh: -17.1%; CCT modulator: -0.5; PINK1 modulator: 4.8%; p53 reactivator: inconclusive; MmCpn inh: -4.3%; ASM inhibitor: 392.6%

What do the screens show for `COc1ccc(Nc2nc(-c3ccccc3O)nc3ccccc23)c(OC)c1`?
12-LOX inh: -1.6%

Results for CC(C)c1ccc(NC(=O)C2CCN(c3cc(C(F)(F)F)ncn3)CC2)cc1 ?
12-LOX inh: 16.5%

What do the screens show for `CCCCNC(=S)N/N=C/c1cc(C)ccc1C`?
12-LOX inh: 50.1µM*; CCT modulator: -2.3; PINK1 modulator: 1.0%; p53 reactivator: 11.2%; MmCpn inh: 1.1%; ASM inhibitor: -2.5%

Results for CC(=O)N1CC=C2C(C#N)=C(N)C(C#N)(C#N)[C@H](c3ccoc3)[C@H]2C1 ?
12-LOX inh: -7.8%; CCT modulator: -2.9; PINK1 modulator: 3.6%[38.3 µM]; p53 reactivator: 0.3%; MmCpn inh: -1.3%; ASM inhibitor: 65.8%

What do the screens show for `COc1ccc(C(=O)Nc2c(C)nc(Nc3ccc(C)cc3)nc2Nc2ccc(C)cc2)cc1OC`?
12-LOX inh: 0.3%

What do the screens show for `CCN(CC)c1ccc(/C=C(/C#N)C(=O)NCc2ccccc2)o1`?
12-LOX inh: inconclusive; CCT modulator: -1.1; PINK1 modulator: 31.6µM*; p53 reactivator: 27.1%; MmCpn inh: -4.3%; ASM inhibitor: -21.4%

What do the screens show for `Cc1ccc(-c2cc3c(=O)n(CCNC(=O)Cc4ccc(Cl)cc4)ccn3n2)cc1C`?
12-LOX inh: 39.8µM*

Results for CC(C)=CC(=O)Nc1ccc2c(c1)CCC2 ?
12-LOX inh: -2.5%

How did O=S(=O)(Nc1nc2ccccc2nc1N1CCc2ccccc2C1)c1ccc(Cl)cc1 do in these assays?
12-LOX inh: 0.2%; CCT modulator: -1.7; PINK1 modulator: 15.8µM*; p53 reactivator: 9.9%; MmCpn inh: 1.0%; ASM inhibitor: 55.8%

What do the screens show for `Cc1ccc(NC(=O)C(C)C)cc1C`?
12-LOX inh: -1.1%

How did O=C(Nc1cccnc1)Nc1ccc(Cl)cc1Cl do in these assays?
12-LOX inh: 25.1µM*; CCT modulator: -3.3; PINK1 modulator: 0.1%; p53 reactivator: -0.8%; MmCpn inh: 0.3%; ASM inhibitor: -2.9%
